Laboratory results reported in the supplement of paper PMC10849652.
Of roughly 8,800 targets only a part is listed; those with a hit were picked by preference. About 0.5% of all pairs of compound and target were hits.

Columns and labels:
Assay in all cases: log2 fold change, soluble protein after heating vs DMSO (PISA); higher = thermal stabilisation; K562 lysate, 10 uM; active = over 0.2 and 3.5 SD of the protein, either way, in both replicates (recomputed)
ibrutinib = compound: C=CC(=O)N1CCC[C@@H](n2nc(-c3ccc(Oc4ccccc4)cc3)c3c(N)ncnc32)C1 [ibrutinib]
Procedure, shortened: (§1)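 Log-two fold change in thermal stability relative to solvent controls is reported from duplicates. For each sample, crude K562 extract from dounce-homogenised pellets in PBS pH 7.4 with 1 mM MgCl2, at 1 mg/mL protein, was treated with 10 μM compound for 30 min. Aliquots heated for 3 min across 48°C-58°C were pooled, brought to 0.5% NP-40 at 4°C and cleared at 21,000xg for 90 min. The supernatant was quantified by TMTpro 16plex LC-MS/MS with channel sums equalised.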

ralimetinib = compound: CC(C)(C)Cn1c(N)nc2ccc(-c3[nH]c(C(C)(C)C)nc3-c3ccc(F)cc3)nc21 [ralimetinib]
Procedure, shortened: as §1

[1] = compound: CC(C)(O)CC(=O)NCCn1ccc2ncnc(Nc3ccc(Oc4cccc(C(F)(F)F)c4)c(Cl)c3)c21
Procedure, shortened: as §1

[2] = compound: CC(C)C1=C2N=C(C=C(N2N=C1)NCC3=CC=CC=C3)NCCCCCCN
Procedure, shortened: as §1

[3] = compound: CC1=C(C(CC(=O)N1)C2=CC=C(C=C2)C(F)(F)F)C(=O)NC3=C(C=C4C(=C3)C=NN4)F
Procedure, shortened: as §1

[4] = compound: CC1=C(C2=C(C=C1)C(=O)C3=CC=CC=C3N2CCCN)C
Procedure, shortened: as §1

[5] = compound: CC1=C(C=C(C=C1)NC(=O)C2=CC(=CC=C2)C(C)(C)C#N)NC3=CC4=C(C=C3)N=CN(C4=O)C
Procedure, shortened: as §1

[6] = compound: CC1=C(C=C(C=C1)NC(=O)C2=CC(=CC=C2)N(C)C)NC(=O)C3=CC=C(C=C3)O
Procedure, shortened: as §1

vemurafenib = compound: CCCS(=O)(=O)Nc1ccc(F)c(C(=O)c2c[nH]c3ncc(-c4ccc(Cl)cc4)cc23)c1F [vemurafenib]
Procedure, shortened: as §1

barasertib = compound: CCN(CCCOc1ccc2c(Nc3cc(CC(=O)Nc4cccc(F)c4)[nH]n3)ncnc2c1)CCOP(=O)(O)O [barasertib]
Procedure, shortened: as §1

[7] = compound: CCn1c(C(=O)N(C2CC2)C2CC2)cc2c3c(ncn3C)c(Nc3cc(C)n(C)n3)nc21
Procedure, shortened: as §1

[8] = compound: CCn1cc(-c2ccnc3[nH]c(-c4cccc(CN(C)C)c4)cc23)c(-c2ccc(NC(=O)N(C)C)cc2)n1
Procedure, shortened: as §1

[9] = compound: CN1CCC(CNc2ccc3ncc(-c4cccc(OC(F)(F)F)c4)n3n2)CC1
Procedure, shortened: as §1

saracatinib = compound: CN1CCN(CCOc2cc(OC3CCOCC3)c3c(Nc4c(Cl)ccc5c4OCO5)ncnc3c2)CC1 [saracatinib]
Procedure, shortened: as §1

sotrastaurin = compound: CN1CCN(c2nc(C3=C(c4c[nH]c5ccccc45)C(=O)NC3=O)c3ccccc3n2)CC1 [sotrastaurin]
Procedure, shortened: as §1

[10] = compound: CC(=O)c1cnc2ccc(-c3cc(Cl)c(O)c(Cl)c3)nc2c1N[C@H]1CC[C@H](CN(C)C)CC1
Procedure, shortened: as §1

[11] = compound: CC1=CC=C(C=C1)SC2=C3C=C(SC3=CN=C2)C(=O)N
Procedure, shortened: as §1

[12] = compound: CCCS(=O)(=O)Nc1ccc(F)c(C(=O)c2c[nH]c3ncc(Cl)cc23)c1F
Procedure, shortened: as §1

[13] = compound: CC[C@@H]1C(=O)N(C)c2cnc(Nc3ccc(C(=O)NC4CCN(C)CC4)cc3OC)nc2N1C1CCCC1
Procedure, shortened: as §1

volasertib = compound: CC[C@@H]1C(=O)N(C)c2cnc(Nc3ccc(C(=O)N[C@H]4CC[C@H](N5CCN(CC6CC6)CC5)CC4)cc3OC)nc2N1C(C)C [volasertib]
Procedure, shortened: as §1

Measured: log2 fold change

TJP1 (UniProt G3V1L9)
inactive: ibrutinib 0.024 | ralimetinib 0.075 | [1] -0.014 | [2] -0.025 | [3] -0.041 | [4] 0.022 | [5] -0.017 | [6] -0.041 | vemurafenib 0.076 | barasertib -0.034 | [7] -0.021 | [8] 0.04 | [9] -0.004 | saracatinib 0.096 | sotrastaurin -0.046

TMEM167B (UniProt Q9NRX6)
Sequence of UniProt Q9NRX6 (Q9NRX6 whole entry, looked up): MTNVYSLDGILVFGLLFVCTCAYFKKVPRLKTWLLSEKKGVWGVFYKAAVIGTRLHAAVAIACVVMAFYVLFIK
inactive: ibrutinib 0.019 | [10] -0.02 | ralimetinib 0.015 | [1] 0.001 | [2] -0.02 | [3] -0.058 | [5] 0.021 | [6] 0.035 | [11] -0.033 | vemurafenib 0.058 | [12] -0.057 | barasertib -0.009 | [13] 0.053 | volasertib 0.038 | [7] -0.028 | [9] 0.086 | sotrastaurin 0.056
active: [8] -0.472

TMEM177 (UniProt Q53S58)
Sequence of UniProt Q53S58 (Q53S58 whole entry, looked up): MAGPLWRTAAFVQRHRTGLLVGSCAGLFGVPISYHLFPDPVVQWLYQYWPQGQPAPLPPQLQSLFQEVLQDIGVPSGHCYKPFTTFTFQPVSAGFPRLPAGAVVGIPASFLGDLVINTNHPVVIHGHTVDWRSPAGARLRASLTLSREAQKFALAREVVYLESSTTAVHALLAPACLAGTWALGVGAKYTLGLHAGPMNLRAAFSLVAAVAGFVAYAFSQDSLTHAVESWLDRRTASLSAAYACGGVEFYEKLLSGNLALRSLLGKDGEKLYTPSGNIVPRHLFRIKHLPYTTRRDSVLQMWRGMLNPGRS
active: [1] -0.311
inactive: ibrutinib 0.079 | [10] -0.022 | ralimetinib -0.287 | [2] 0.007 | [5] -0.03 | [6] 0.032 | [11] -0.005 | vemurafenib -0.057 | [12] 0.011 | barasertib 0.063 | [13] -0.005 | volasertib -0.076 | [7] 0.078 | [8] 0.056 | [9] -0.161 | sotrastaurin -0.017

TXNIP (UniProt Q9H3M7)
Sequence of UniProt Q9H3M7 (Q9H3M7 whole entry, looked up): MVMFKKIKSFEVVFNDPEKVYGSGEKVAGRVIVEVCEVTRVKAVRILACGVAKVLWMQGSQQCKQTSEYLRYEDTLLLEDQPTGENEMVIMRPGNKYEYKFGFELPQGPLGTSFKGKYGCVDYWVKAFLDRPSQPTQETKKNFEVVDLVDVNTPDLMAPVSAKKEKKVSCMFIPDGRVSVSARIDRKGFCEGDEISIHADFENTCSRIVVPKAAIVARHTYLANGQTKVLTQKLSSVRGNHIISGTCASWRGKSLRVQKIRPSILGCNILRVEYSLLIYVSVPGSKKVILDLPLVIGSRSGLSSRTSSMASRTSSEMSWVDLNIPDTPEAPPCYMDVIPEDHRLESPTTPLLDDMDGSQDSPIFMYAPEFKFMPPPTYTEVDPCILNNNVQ
inactive: ibrutinib -0.009 | ralimetinib 0.007 | [1] -0.02 | [2] -0.053 | [3] 0.011 | [4] -0.036 | [5] 0.037 | [6] 0.016 | vemurafenib 0.008 | barasertib -0.005 | [13] -0.006 | [7] 0.016 | [8] 0.209 | [9] -0.11 | saracatinib -0.07 | sotrastaurin 0.016

TBC1D20 isoform 3 (UniProt Q96BZ9)
Sequence of UniProt Q96BZ9 (Q96BZ9 whole entry, looked up): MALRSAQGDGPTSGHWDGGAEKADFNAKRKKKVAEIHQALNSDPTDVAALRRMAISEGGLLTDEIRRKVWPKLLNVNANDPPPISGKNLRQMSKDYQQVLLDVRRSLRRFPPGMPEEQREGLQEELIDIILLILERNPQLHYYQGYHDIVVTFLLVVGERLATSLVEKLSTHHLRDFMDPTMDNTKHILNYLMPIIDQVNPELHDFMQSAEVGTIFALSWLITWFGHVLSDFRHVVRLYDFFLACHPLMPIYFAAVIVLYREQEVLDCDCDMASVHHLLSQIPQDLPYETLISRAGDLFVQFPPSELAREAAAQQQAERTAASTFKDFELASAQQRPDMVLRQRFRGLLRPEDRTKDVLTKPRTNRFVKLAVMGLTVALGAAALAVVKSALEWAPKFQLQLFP
inactive: ibrutinib 0.078 | [10] -0.016 | ralimetinib 0.001 | [1] -0.14 | [2] -0.082 | [4] 0.05 | [5] -0.171 | [6] 0.019 | [11] -0.005 | vemurafenib -0.088 | [12] -0.069 | [13] 0.043 | volasertib 0.008 | [7] 0.059 | [8] 0.046 | [9] -0.033 | saracatinib -0.038 | sotrastaurin -0.096
active: barasertib 0.438

TNIK (UniProt C9J338)
inactive: ibrutinib 0.041 | [10] -0.076 | [2] 0.025 | [4] -0.042 | [5] 0.16 | [11] -0.114 | vemurafenib 0.151 | [12] 0.064 | barasertib 0.028 | [13] 0.171 | volasertib -0.011 | [8] -0.51 | [9] 0.341 | saracatinib 0.033 | sotrastaurin -0.026

TFPI (UniProt P10646)
Sequence of UniProt P10646 (P10646 whole entry, looked up): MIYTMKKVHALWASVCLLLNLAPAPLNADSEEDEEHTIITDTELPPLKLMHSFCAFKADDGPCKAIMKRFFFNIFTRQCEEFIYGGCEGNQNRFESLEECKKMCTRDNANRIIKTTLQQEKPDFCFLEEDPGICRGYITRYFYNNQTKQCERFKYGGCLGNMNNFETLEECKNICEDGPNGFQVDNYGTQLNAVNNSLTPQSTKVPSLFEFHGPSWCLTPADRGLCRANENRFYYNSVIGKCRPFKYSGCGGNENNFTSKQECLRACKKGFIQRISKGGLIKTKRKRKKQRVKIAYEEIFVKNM
inactive: ibrutinib 0.024 | [10] 0.035 | ralimetinib 0.046 | [1] -0.003 | [2] -0.011 | [3] -0.042 | [5] 0.021 | [6] -0.027 | [11] 0.073 | vemurafenib -0.079 | [12] 0.005 | barasertib 0.015 | [13] -0.019 | volasertib 0.016 | [7] 0.093 | [9] -0.321 | sotrastaurin 0.167
active: [8] 0.689

TNIK isoform 5 (UniProt Q9UKE5)
inactive: ibrutinib 0.07 | [10] 0.345 | ralimetinib 0.016 | [1] -0.026 | [4] -0.091 | [5] 0.276 | [6] -0.004 | [11] -0.136 | [12] -0.118 | barasertib 0.021 | volasertib -0.087 | [7] -0.059 | [8] -0.051 | [9] -0.065 | saracatinib 0.022 | sotrastaurin 0.034

TUBB4A (UniProt M0QYM7)
inactive: ibrutinib 0.092 | [10] 0.049 | ralimetinib 0.103 | [1] -0.117 | [2] 0.005 | [3] -0.102 | [5] 0.13 | [6] 0.102 | [11] 0.024 | vemurafenib 0.019 | [12] -0.099 | barasertib 0.315 | [13] -0.193 | volasertib -0.069 | [7] -0.053 | [8] -0.772 | [9] 0.448 | sotrastaurin 0.111

TTC37 (UniProt Q6PGP7)
Sequence of UniProt Q6PGP7 (Q6PGP7 whole entry, looked up): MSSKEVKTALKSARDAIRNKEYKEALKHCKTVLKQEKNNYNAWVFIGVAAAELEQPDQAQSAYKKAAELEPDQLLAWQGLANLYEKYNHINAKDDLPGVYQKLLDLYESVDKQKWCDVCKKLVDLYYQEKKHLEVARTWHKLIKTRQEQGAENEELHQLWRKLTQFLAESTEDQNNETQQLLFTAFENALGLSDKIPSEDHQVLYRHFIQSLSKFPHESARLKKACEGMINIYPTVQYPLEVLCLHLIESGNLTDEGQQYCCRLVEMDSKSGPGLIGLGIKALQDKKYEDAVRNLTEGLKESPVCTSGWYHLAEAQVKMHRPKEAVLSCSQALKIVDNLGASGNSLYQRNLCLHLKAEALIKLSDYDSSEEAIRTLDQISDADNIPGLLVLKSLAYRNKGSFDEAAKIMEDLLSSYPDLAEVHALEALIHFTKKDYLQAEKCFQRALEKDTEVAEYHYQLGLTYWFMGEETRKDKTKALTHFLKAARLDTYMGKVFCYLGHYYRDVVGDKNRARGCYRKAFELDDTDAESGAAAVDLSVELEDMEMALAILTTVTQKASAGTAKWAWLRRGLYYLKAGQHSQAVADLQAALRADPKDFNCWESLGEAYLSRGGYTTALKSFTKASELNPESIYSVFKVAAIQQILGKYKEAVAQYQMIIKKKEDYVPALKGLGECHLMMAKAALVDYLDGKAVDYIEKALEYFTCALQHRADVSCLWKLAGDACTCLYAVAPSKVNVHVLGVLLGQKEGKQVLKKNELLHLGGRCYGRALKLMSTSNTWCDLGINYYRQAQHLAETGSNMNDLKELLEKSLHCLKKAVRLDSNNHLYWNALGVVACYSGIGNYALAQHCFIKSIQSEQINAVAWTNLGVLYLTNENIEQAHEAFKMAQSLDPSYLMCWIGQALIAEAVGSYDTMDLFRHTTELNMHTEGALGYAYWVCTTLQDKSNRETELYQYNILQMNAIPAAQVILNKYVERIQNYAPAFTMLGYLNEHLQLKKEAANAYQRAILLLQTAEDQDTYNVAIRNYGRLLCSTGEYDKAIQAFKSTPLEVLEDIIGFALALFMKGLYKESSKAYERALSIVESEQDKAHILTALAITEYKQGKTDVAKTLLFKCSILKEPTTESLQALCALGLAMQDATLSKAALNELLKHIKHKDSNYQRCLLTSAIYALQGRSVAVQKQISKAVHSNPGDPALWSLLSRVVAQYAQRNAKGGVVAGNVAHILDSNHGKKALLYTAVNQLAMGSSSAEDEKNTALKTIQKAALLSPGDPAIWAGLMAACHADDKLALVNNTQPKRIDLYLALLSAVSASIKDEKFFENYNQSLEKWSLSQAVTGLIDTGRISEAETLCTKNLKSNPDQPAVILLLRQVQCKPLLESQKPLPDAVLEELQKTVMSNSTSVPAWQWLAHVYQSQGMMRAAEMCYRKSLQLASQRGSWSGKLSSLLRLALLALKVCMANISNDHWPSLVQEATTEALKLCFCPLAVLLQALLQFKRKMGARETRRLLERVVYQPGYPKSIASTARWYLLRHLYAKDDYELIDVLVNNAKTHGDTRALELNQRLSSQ
inactive: ibrutinib 0.012 | [10] 0.047 | ralimetinib -0.024 | [1] 0.012 | [2] -0.012 | [3] -0.019 | [4] -0.188 | [5] 0.154 | [6] -0.043 | [11] -0.15 | vemurafenib 0.053 | [12] -0.068 | barasertib 0.018 | volasertib 0.011 | [7] 0.045 | saracatinib 0.013 | sotrastaurin -0.019

TASP1 (UniProt Q9H6P5)
Sequence of UniProt Q9H6P5 (Q9H6P5 whole entry, looked up): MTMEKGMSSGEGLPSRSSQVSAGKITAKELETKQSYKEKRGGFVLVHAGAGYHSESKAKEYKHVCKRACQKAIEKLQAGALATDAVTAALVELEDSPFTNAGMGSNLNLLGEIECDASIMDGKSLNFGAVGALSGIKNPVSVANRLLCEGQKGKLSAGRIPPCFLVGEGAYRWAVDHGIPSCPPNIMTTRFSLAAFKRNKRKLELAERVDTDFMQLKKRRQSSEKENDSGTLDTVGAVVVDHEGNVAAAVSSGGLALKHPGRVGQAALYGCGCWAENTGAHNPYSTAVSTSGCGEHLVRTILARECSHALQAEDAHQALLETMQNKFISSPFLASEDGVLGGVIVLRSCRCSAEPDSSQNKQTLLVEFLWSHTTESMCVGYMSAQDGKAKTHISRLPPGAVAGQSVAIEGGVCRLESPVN
inactive: ibrutinib 0.005 | [10] 0.04 | ralimetinib -0.073 | [1] -0.062 | [2] 0.028 | [3] 0.089 | [4] -0.114 | [5] 0.009 | [6] -0.012 | [11] 0.067 | [12] 0.028 | barasertib 0.13 | [13] -0.082 | volasertib -0.02 | [7] -0.047 | saracatinib -0.082 | sotrastaurin 0.02

TNFAIP3 (UniProt P21580)
Sequence of UniProt P21580 (P21580 whole entry, looked up): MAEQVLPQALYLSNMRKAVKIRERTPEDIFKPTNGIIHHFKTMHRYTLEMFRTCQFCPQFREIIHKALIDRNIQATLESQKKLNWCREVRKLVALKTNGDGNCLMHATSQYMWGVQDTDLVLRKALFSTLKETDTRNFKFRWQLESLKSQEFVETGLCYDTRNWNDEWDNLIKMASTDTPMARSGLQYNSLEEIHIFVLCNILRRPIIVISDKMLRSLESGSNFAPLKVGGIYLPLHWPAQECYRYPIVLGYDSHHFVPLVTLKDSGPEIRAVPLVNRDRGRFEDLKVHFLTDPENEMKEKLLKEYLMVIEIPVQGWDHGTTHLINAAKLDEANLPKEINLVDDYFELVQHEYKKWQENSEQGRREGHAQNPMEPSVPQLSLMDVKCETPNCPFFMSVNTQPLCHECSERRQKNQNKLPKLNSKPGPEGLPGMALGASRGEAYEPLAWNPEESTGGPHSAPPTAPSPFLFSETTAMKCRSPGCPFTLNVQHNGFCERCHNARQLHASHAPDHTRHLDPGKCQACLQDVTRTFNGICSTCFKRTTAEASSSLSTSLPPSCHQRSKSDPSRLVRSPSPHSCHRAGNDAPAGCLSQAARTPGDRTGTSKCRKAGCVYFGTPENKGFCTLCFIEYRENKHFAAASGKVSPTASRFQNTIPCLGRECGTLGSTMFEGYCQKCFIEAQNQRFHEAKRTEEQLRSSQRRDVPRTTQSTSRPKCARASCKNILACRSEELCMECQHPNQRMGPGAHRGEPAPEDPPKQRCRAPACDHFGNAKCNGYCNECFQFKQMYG
inactive: ibrutinib -0.123 | [10] -0.1 | ralimetinib -0.056 | [1] 0.005 | [2] -0.045 | [3] 0.003 | [4] 0.016 | [5] -0.035 | [6] 0.068 | [11] 0.053 | [12] 0.004 | barasertib -0.015 | [13] -0.412 | volasertib -0.063 | [7] 0.051 | [8] -0.009 | [9] 0.017 | saracatinib 0.029 | sotrastaurin -0.006

TLK2 isoform 3 (UniProt Q86UE8)
inactive: [8] 0.104 | [9] -0.036

TTLL12 (UniProt V9GY16)
inactive: ibrutinib -0.32 | ralimetinib -0.339 | [1] -0.165 | [2] -0.333 | [5] 0.031 | [6] -0.009 | vemurafenib 0.261 | barasertib 0.102 | [13] 0.227 | [7] -0.465 | [8] -0.393 | [9] 0.133 | sotrastaurin -0.175

TPM3 isoform 3 (UniProt P06753)
Sequence of UniProt P06753 (P06753 whole entry, looked up): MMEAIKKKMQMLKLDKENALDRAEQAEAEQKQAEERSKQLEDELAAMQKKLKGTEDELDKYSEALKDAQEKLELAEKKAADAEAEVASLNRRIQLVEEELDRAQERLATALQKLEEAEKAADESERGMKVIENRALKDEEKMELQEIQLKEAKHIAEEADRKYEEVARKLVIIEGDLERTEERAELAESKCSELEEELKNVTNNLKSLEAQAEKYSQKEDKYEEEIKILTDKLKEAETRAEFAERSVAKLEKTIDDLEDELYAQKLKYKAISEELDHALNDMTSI
inactive: [10] 0.066 | ralimetinib 0.145 | [1] 0.093 | [2] -0.125 | [4] 0.005 | [5] -0.157 | [6] 0.012 | [11] -0.032 | vemurafenib -0.082 | [12] 0.011 | [13] -0.187 | volasertib 0.036 | [7] 0.029 | [8] -0.493 | [9] 0.184 | saracatinib 0.009 | sotrastaurin 0.028

TMEM154 (UniProt Q6P9G4)
Sequence of UniProt Q6P9G4 (Q6P9G4 whole entry, looked up): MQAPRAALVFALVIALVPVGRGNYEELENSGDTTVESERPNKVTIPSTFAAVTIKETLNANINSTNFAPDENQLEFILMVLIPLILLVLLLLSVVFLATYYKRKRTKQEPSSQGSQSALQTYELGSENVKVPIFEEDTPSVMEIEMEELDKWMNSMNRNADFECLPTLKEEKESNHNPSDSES
inactive: ralimetinib -0.079 | [1] 0.164 | [4] 0.048 | [5] -0.052 | [6] 0.172 | [13] 0.022 | [7] -0.08 | saracatinib -0.036 | sotrastaurin 0.116

UBR4 isoform 4 (UniProt Q5T4S7)
inactive: [10] 0.131 | ralimetinib -0.092 | [1] -0.201 | [2] 0.111 | [4] 0.331 | [6] -0.02 | [11] 0.034 | vemurafenib 0.02 | [12] -0.1 | [13] -0.096 | volasertib -0.104 | [7] 0.077 | saracatinib 0.061
